Records with an inconclusive call do not appear. Entries that show only a call come without a potency. The source made the active and inactive calls. Calls come from the whole dose curve; as a rule, active = well fitted inhibition curve with a large enough effect; inconclusive = small, poorly fitted or top-dose-only effect; inactive = flat fitted curve, though single readings scatter.
Molecular target: Phospholipid hydroperoxide glutathione peroxidase GPX4 (Homo sapiens) (UniProt P36969)
Assay: Primary qHTS Assay for Inhibitors of Recombinant Selenoprotein Glutathione Peroxidase 4 (GPX4) (AID 1845192); note: nearly all actives have a fitted effect of over 65% in size
Conditions: recombinant GPX4, GR-coupled NADPH fluorescence, 15 min; series mostly up to 50 µM
From the text: Assay Provider: Elias S.J. Arner MD PhD.
Department of Medical Biochemistry and Biophysics
Karolinska Institutet, Solna, Stockholm, Sweden
Selenoprotein glutathione peroxidases (GPX), like the ubiquitously expressed GPX1 and the ferroptosis modulator GPX4, enact their antioxidant activities by reducing hydroperoxides using glutathione. […] GPX1 and GPX4 inhibitors have thus shown promise as anti-cancer agents. Existing inhibitors are often promiscuous, or modulate GPX activity only indirectly, so novel direct inhibitors identified through screening against GPX1 and GPX4 could be valuable. Here, we developed optimized glutathione reductase (GR)-coupled GPX assays for the biochemical high-throughput screen (HTS) of almost 12,000 compounds with known mechanisms of action. Initial hits were triaged using a GR counter-screen, assessed for isoform specificity using a separate GPX2 assay, and were assessed for general selenocysteine-targeting activity using a thioredoxin reductase (TXNRD1) assay. With this suite of assays, we identified novel GPX1/GPX2- and GPX4-specific inhibitors and can here present a validated pipeline for future discovery research for selenoprotein-targeting agents.
SEQUENCE No. (e.g., 1, 2, 3, etc.); […] (e.g., Cells, Incubation, Reagent, etc.); VALUE; DESCRIPTION.
1; Reagent 1; 3 uL; 333.33 nM GPx4 enzyme or no enzyme control in 1536-well, black, solid Greiner assay plate.
2; Compound; 25 nL; Kalypsis pin tool (Wako USA) equipped with a 1536-well pin head.
3; Incubation; 30 min; room temperature.
4; Reagent 2; 1 uL; 500 nM GR, 5 mM GSH, 2.5 mM NADPH solution
5; Reagent 3; 1 uL; 2.5 mM CHP in 50% EtOH.
6; Detection; Fluorescence; ViewLux microplate reader, excitation 340 nm and emission 450 nm.
7; Incubation; 15 min; room temperature.
8; Detection; Fluorescence; ViewLux microplate reader, excitation 340 nm and emission 450 nm.
NOTES (numbers refer to Sequence numbers above)
1. 3 µL of 333.33 nM GPX4 and 0.016% BSA in assay buffer (50 mM Tris-HCl, 2 mM EDTA (pH 7.5), 150 mM NaCl) was added to columns 3-48 of 1536-well plates using a BioRAPTR Flying Reagent Dispenser (Let's Go Robotics (LGR), Carlsbad, CA). A no-enzyme control (0.01% BSA in TES assay buffer) was added to columns 1-2.
2. 25 nL, library and DMSO controls were added to each well with a pin tool (Kalypsys).
3. The assay plates were incubated for 30 minutes at room temperature.
4. 1 µL of master mix (500 nM glutathione reductase (GR), 5 mM reduced glutathione (GSH), 2.5 mM NADPH in assay buffer) was added.
5. 1 µL of cumene hydroperoxide (CHP) ([2.5 mM] in 50% EtOH) was then added within 5 minutes to initiate the reaction. Final concentrations were: 200 nM GPX4, 1 mM GSH, 0.5 mM CHP, 0.5 mM NADPH, 100 nM GR, 0.01% BSA.
6. Initial fluorescence readout (t=0) at 340/450 nm was measured using a ViewLux multimodal detector (PerkinElmer, Waltham, MA).
8. Endpoint fluorescence readout (t=15) at 340/450 nm was measured 15 min after room temperature incubation.
Potency is the fitted concentration of half-maximal effect.

Phospholipid hydroperoxide glutathione peroxidase GPX4 (Homo sapiens), sequence (P36969 whole entry, looked up): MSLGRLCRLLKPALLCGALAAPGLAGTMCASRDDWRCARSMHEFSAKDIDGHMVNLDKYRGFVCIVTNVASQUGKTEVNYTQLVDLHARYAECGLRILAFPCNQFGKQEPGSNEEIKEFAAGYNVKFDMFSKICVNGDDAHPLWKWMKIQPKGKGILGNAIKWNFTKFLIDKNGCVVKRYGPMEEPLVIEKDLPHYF

| Structure (SMILES) | Potency | activity change, negative = inhibition |
| --- | --- | --- |
| O=C1/C(=C/c2ccccc2)C[C@@]2(O)[C@H]3Cc4ccc(O)c5c4[C@@]2(CCN3CC2CC2)[C@H]1O5 | inactive |  |
| COc1cc2c(cc1OC)[C@@]13CCN4CC5=CCO[C@H]6CC(=O)N2[C@H]1[C@H]6[C@H]5C[C@H]43 | inactive |  |
| CC(=O)O[C@H]1C[C@@H](OC(C)=O)C(C)(C)C2C[C@@H](O)[C@]3(C)C(CC[C@@]4(C)[C@H](C5=CC(=O)OC5O)C[C@H]5O[C@]543)[C@]21C (stereo not given in full) | inactive |  |
| CC(C)NP(=O)(NC(C)C)OP(=O)(NC(C)C)NC(C)C | inactive |  |
| O=C1CC[C@@]2(O)C3Cc4ccc(O)c5c4C2(CCN3CC2CC2)[C@H]1O5 (stereo not given in full) | inactive |  |
| C[C@H](N)Cc1cccc(C(F)(F)F)c1 | inactive |  |
| Cc1o[nH]c(=O)c1CC(N)C(=O)O (stereo not given) | inactive |  |
| Oc1ccc2c3c1O[C@H]1[C@@H](O)CC[C@@]4(O)[C@@H](C2)N(CC2CCC2)CC[C@]314 | inactive |  |
| CCS(=O)(=O)Nc1cccc(C(=C2CCCCC2)c2cnc[nH]2)c1 | inactive |  |
| CC[C@H]1CN2CC[C@H]1C[C@@H]2[C@@H](O)c1ccnc2ccc(OC)cc12 | inactive |  |
| CCn1cnc2c(Nc3cccc(Cl)c3)nc(N[C@@H]3CCCC[C@@H]3N)nc21 | inactive |  |
| OC1CCCCC1N1CCC(c2ccccc2)CC1 (stereo not given) | inactive |  |
| NNC(=O)c1ccc(O)cc1 | inactive |  |
| COC1=CC(=O)O[C@@H](CCc2ccccc2)C1 | inactive |  |
| C[N+](C)(C)CC#CCN1CCCC1=O | inactive |  |
| CN1C(=O)N(c2ccc(C#N)c(C(F)(F)F)c2)C(=O)[C@]1(CO)c1ccccc1 | inactive |  |
| C/C=C(\C)C(=O)O[C@H]1[C@H](OC(C)=O)[C@]2(CO)[C@H](O)[C@H](O)[C@]3(C)C(=CCC4[C@@]5(C)CC[C@H](O[C@@H]6O[C@H](C(=O)O)[C@@H](O)[C@H](O[C@@H]7OC[C@H](O)[C@H](O[C@@H]8OC[C@H](O)[C@H](O)[C@H]8O)[C@H]7O)[C@H]6O[C@@H]6O[C@H](CO)[C@@H](O)[C@H](O)[C@H]6O)C(C)(C)C5CC[C@]43C)[C@@H]2CC1(C)C (stereo not given in full) |  | 2.03% [at 9.73 µM] (inactive) |
| O=C(NC1CN2CCC1CC2)c1cc2ccoc2cn1 (stereo not given) | inactive |  |
| C[C@]12CC[C@H]3[C@@H]([C@H](O)CC4=CC(=O)CC[C@@]43C)[C@@H]1CC[C@@H]2O | inactive |  |
| C=CCN1C[C@@H](C)N([C@H](c2ccc(C(=O)N(CC)CC)cc2)c2cccc(OC)c2)C[C@@H]1C | inactive |  |

| Structure (SMILES) | Potency | activity change, negative = inhibition |
| --- | --- | --- |
| OC1(c2ccc(Cl)cc2)c2ccccc2C2=NCCN21 (stereo not given) | inactive |  |
| CC(=O)OCC1=C(C(=O)O)N2C(=O)[C@@H](NC(=O)CCC[C@@H](N)C(=O)O)[C@H]2SC1 | inactive |  |
| CC(=O)OC12C(O)C(C)C3(O)C4C=C(C)C(=O)C4CC(CO)=CC3C1C2(C)C (stereo not given) | inactive |  |
| Oc1ccc2c3c1O[C@H]1c4[nH]c5ccccc5c4C[C@@]4(O)C(C2)N(CC2CC2)CCC314 (stereo not given in full) | inactive |  |
| C[N+]1(C)CCc2cc3c(cc2[C@H]1[C@@H]1OC(=O)c2c1ccc1c2OCO1)OCO3 | inactive |  |
| COC([CH2][Hg])CNC(=O)c1ccccc1OCC(=O)O (stereo not given) | inactive |  |
| CN1C2CCC1CC(OC(c1ccccc1)c1ccccc1N)C2 (stereo not given) | inactive |  |
| CC(C)[C@@H](CN1CC[C@@](C)(c2cccc(O)c2)[C@@H](C)C1)NC(=O)[C@H]1Cc2ccc(O)cc2CN1 | inactive |  |
| CC(C)(O)[C@@H]1[C@H]2OC(=O)[C@@H]1[C@]1(O)C[C@H]3O[C@]34C(=O)O[C@H]2[C@]14C | inactive |  |
| CC(C)CCC(=O)O[C@H]1CC[C@H]2[C@@H]3CCC4=CC(=O)CC[C@]4(C)[C@H]3CC[C@]12C | inactive |  |
| O=c1[nH]cc(N(CCCl)CCCl)c(=O)[nH]1 | inactive |  |
| C[N+]1(C)CCN(c2ccccc2)CC1 | inactive |  |
| CCCN1CCO[C@H]2c3cc(O)ccc3OC[C@@H]21 | inactive |  |
| Cc1c(Cl)cccc1S(=O)(=O)Nc1nc(CC(=O)N2CCN(C)CC2)cs1 | inactive |  |
| CCC(=O)O[C@@](Cc1ccccc1)(c1ccccc1)[C@@H](C)CN(C)C | inactive |  |
| C[C@]12CCC(=O)C=C1C=C[C@@H]1[C@@H]2CC[C@@]2(C)[C@H]1CC[C@@]2(O)CCC(=O)O | inactive |  |
| CN(N=O)c1ccc(O)c(O)c1 | inactive |  |
| CCCCCCC(=O)O[C@H]1CC[C@H]2[C@@H]3CC[C@H]4CC(=O)C=C(C)[C@]4(C)[C@H]3CC[C@]12C | 6.31 µM (active) |  |
| CC[C@H](C)[C@H]1O[C@]2(C=C[C@@H]1C)C[C@@H]1C[C@@H](C/C=C(\C)[C@@H](O[C@H]3C[C@H](OC)[C@@H](O[C@H]4C[C@H](OC)[C@@H](O)[C@H](C)O4)[C@H](C)O3)[C@@H](C)/C=C/C=C3\CO[C@@H]4[C@H](O)C(C)=C[C@@H](C(=O)O1)[C@]34O)O2 | 5.01 µM (active) |  |
| CCC1NC(=O)C2C(Cl)C(Cl)CN2C(=O)C(C(C)O)NC(=O)CC(c2ccccc2)NC(=O)C(CO)NC1=O (stereo not given) | inactive |  |
